# Assay results taken from PubChem BioAssay AID504608 (National Center for Advancing Translational Sciences (NCATS), 2011).
# Activity calls are given as the source filed them. Calls follow the shape of the dose curve; as a rule, active = well fitted inhibition curve with a large enough effect; inconclusive = small, poorly fitted or top-dose-only effect; inactive = flat fitted curve, though single readings scatter.
# Experiment: Quantitative high throughput screen for delayed death inhibitors of the malarial parasite plastid, 48 hour incubation.
# Details: P. falciparum in erythrocytes, luciferase growth
# Text: NIH Molecular Libraries Probe Production Network [MLPCN] NIH Chemical Genomics Center [NCGC] MLPCN Grant: R21 NS059500 Assay Provider: David Fidock and Eric Ekland, Columbia University The goal of this screen is to discover new antimalarial compounds that act by inhibiting the development of the apicoplast in the malarial parasite Plasmodium falciparum. The biochemical processes that make this organelle essential for erythrocytic stage parasites are not well understood. However, antibiotics, such as azithromycin and tetracycline, which target the apicoplast translational machinery, have a potent antimalarial effect. […] We have developed a cell-based assay that measures parasite growth based on the expression of an integrated copy of a firefly luciferase reporter. To detect small molecules that cause this 'delayed death' phenotype, erythrocytes infected with the luciferase-expressing parasites were incubated with compounds for either one or two generations, corresponding to 48 and 96 hours, respectively. Compounds that inhibit parasite growth in the second generation, but not the first, should be enriched in antimalarials that target the apicoplast. Growth inhibition is detected by a decrease in luciferase activity
# Four microliters of culture medium (RPMI 1640 with 0.5% w/v Albumax (GIBCO), 24 mM sodium bicarbonate and 10 ug/mL gentamycin) were dispensed by a Multi-drop Combi into white solid 1536-well plates (Grenier) and 23 nL compound was added by a pin tool. Four microliters of infected erythrocytes (2% hematocrit, 0.1% parasitemia final concentration) in culture medium were dispensed and the plates incubated for 48 hours at 37 C in 5% CO2. Two microliters of luciferase detection reagent was added and luminescence was detected by a ViewLux (PerkinElmer) reader
row,SMILES,Potency
1,C[C@@H]1CN([C@@H](C)CO)C(=O)c2cc(NC(=O)Nc3ccccc3)ccc2O[C@@H](C)CCCCO[C@H]1CN(C)C(=O)Oc1ccccc1,5.04 µM (active)
2,COCCOC(=O)N(C)C[C@@H]1OCCCC[C@H](C)Oc2ccc(NC(=O)Nc3ccccc3)cc2C(=O)N([C@@H](C)CO)C[C@H]1C,14.2 µM (active)
3,COc1ccc(COC[C@H](C)N2C[C@@H](C)[C@H](CN(C)S(=O)(=O)c3ccc(F)cc3)OCCCC[C@H](C)Oc3ccc(NC(=O)Nc4ccccc4)cc3C2=O)cc1,0.0036 µM (active)
